Active and inactive are the calls of the source. The calls were made as follows: active = hit-call score of the fitted dose curve at least 0.9, where 1 is the maximum; inactive = score below 0.9.

Read-out in the assay: cysteine-aspartic acid protease (CASP8), CASP8 (gene 841)
Description: LTEA_HepaRG_CASP8: Life Technologies and Expression Analysis (LTEA) Assay for cysteine-aspartic acid protease (CASP8) using HepaRG (AID 2283480). The settings on record: mRNA level, 48 h; actives raise or lower the signal. The method, then:
LTEA_HepaRG is a cell based, multiplexed-readout assay that uses HepaRG, a human liver cell line, with measurements taken at 48 hours after chemical dosing on a 96-well plate.LTEA_HepaRG_CASP8 is one of 102 assay component(s) measured in the LTEA HepaRG cell culture assay. It is a marker of Cell proliferation, survival, death.Data from the assay component LTEA_HepaRG_CASP8 was analyzed into 1 endpoint. This assay endpoint, LTEA_HepaRG_CASP8, was analyzed with bidirectional fitting relative to DMSO as the negative control and baseline of activity. Using a type of inducible reporter, measures of mRNA induction for gain or loss-of-signal activity can be used to understand regulation of transcription factor activity. To generalize the intended target to other relatable targets, this assay endpoint is annotated to the protease intended target family, where the subfamily is cysteine protease.
A total of 1060 chemcials from the ToxCast library were tested in eight-point concentration-response experiments. Cell culture and cytotoxicity assays were conducted at Thermo Fisher Scientific's Custom Services facility (Madison, WI). A single lot of human HepaRG cells (Thermo Fisher Scientific, Frederick, MD) was used for the cell culture experiments. 96-well format collagen type I coated plates of human HepaRG cells were prepared using established methods. Briefly, cryopreserved HepaRG cells were thawed, plated at a density of approximately 100,000 cells/well in HepaRG Thaw, Plate, and General Purpose media (HPRG770, Thermo Fisher Scientific), and incubated for 48 hours. 0.5% DMSO was selected as vehicle control to balance the requisite need of DMSO in HepaRG cultures to maintain differentiation (for example, baseline metabolism, proportions of hepatocytes vs. cholangiocytes), while enabling further hepatic receptor pathway activation (for example, PXR and CAR) in response to chemical exposure. 48 hours after plating, the culture medium was replaced with HepaRG Serum-Free Incudtion Media. Cells were exposed to each test chemical in duplicate and maintained in CO2 incubators for another 48 hours. Chemical plates were thawed to room temperature and 200x concentrations of treatment groups were prepared. 8-point conentration-reponse curves were made with the highest exposure at 100 uM, followed by half-log dilutions, all in 0.5% DMSO. Each test plate contained variouse controls, induction positive controls (1mM phenobarbital), cytotoxicity positive controls ([…] aflatoxin B1), vehicle controls (0.5% DMSO), and total lysis controls (0.5% DMSO). Cell morphology images were taken using an Essen IncuCyte FLR automated microscope, with six 96-well plates imaged in about 24 minutes. Images were captured and exported and JPEG files. Spent culture media was transfered to black-well plates for the LDH assay, and remaining media was sorted at -80 C for later use. Cells were treated with RLT buffer and frozen until shipped for gene expression analysis. Total RNA was isolated from the cell suspension in 75 uL of Buffer RLT (Qiagen, Germantown, MD 20874) by Quintiles/Expression Analysis (Durham, NC) using a custom isolation procedure. Total RNA from each plate well was transferred to a preamplification plate. Fluidigm's 96.96 Dynamic ArrayTM (Fluidigm, Amsterdam, the Netherlands) technology was used for gene expression analyses by quantitative reverse transcription polymerase chain reaction (qRT-PCR, performed by Quintiles/Expression Analysis, Durham, NC)89. Standard TaqManTM Assays (Applied Biosystems/ThermoFisher Scientific, Foster City, CA) were used to assess the expression of 93 genes selected based on their selectivity and sensitivity to important hepatic receptors known to be modulated by environmental chemicals; importance in human hepatocyte functionality; and hepatotoxicity. […]
For `C[C@@H]1C[C@@H]([C@H](O)CC2CC(=O)NC(=O)C2)C(=O)[C@@H](C)C1`, the AC50 (in general, the concentration giving half of the maximal activity seen) was 79.9 µM (active). `O=C(O)C(F)(F)C(F)(F)C(F)(F)C(F)(F)C(F)(F)C(F)(F)F`: the call was inactive. In the case of `CCOP(=S)(OCC)SCSP(=S)(OCC)OCC`, the outcome was inactive. On to `ClC1(Cl)C2(Cl)C3(Cl)C4(Cl)C(Cl)(Cl)C5(Cl)C3(Cl)C1(Cl)C5(Cl)C24Cl` (stereo unspecified), for which the result was inactive.

On to `CC(C)(C)CC(C)(C)c1ccc(O)cc1`, for which the compound was classed as inactive. For the compound `Oc1cccc2cccnc12`, the compound was called inactive.

With `CN(C)N=O`, the call was inactive. Turning to `CC(C)(c1ccccc1)c1ccc(O)c(C(C)(C)c2ccccc2)c1`, the outcome was inactive. `CCCCCCCCc1ccc(O)cc1`: the call was inactive. Same read-out and setting: under `CCC(=O)C(CC(C)N(C)C)(c1ccccc1)c1ccccc1` (stereo unspecified) stands “inactive”; under `Cn1sc(Cl)cc1=O`, “inactive”. Turning to `NC(=O)O`, the outcome was inactive.

Consider `CC(=O)[O][Hg][c]1ccccc1`, for which the AC50 was 26.6 µM (active). With `CC(C)(OO)c1ccccc1`, the compound was classed as inactive. `CCN1CCC2(CC1)COc1cc3c(cc12)N(C(=O)c1ccc(-c2ccc(-c4nnc(C)o4)cc2C)cc1)CC3`: the AC50 is 21.8 µM (active).

With `C=CC(=O)OCCCCCC(C)C`, the call was inactive. For the compound `O=C(O)C(F)(F)C(F)(F)C(F)(F)C(F)(F)C(F)(F)C(F)(F)C(F)(F)C(F)(F)C(F)(F)C(F)(F)F`, the compound was classed as inactive.

As for `CCC(C)(C)c1ccc(O)c(C(C)(C)CC)c1`, the outcome was inactive. Turning to `O=C1C2(Cl)C3(Cl)C4(Cl)C(Cl)(Cl)C5(Cl)C3(Cl)C1(Cl)C5(Cl)C24Cl` (stereo unspecified), the compound was classed as inactive.

With `CC(C)(C)c1cc(O)ccc1O`, the compound was classed as inactive. Same read-out and setting: the entry for `CCOP(=S)(OCC)Oc1nc(Cl)c(Cl)cc1Cl` is “inactive”; for `ClCC(Cl)CCl` it is “inactive”; for `O=c1[nH]c(=O)[nH]c(=O)[nH]1` it is “inactive”. Regarding `O=[N+]([O-])c1ccc(O)c([N+](=O)[O-])c1`, the AC50 is 22.3 µM (active). Turning to `O=C(Nc1ccc2[nH]ccc2c1)c1cc2cc(F)ccc2n1Cc1cccc(F)c1`, the compound was called inactive.

For `CC12CC1(C)C(=O)N(c1cc(Cl)cc(Cl)c1)C2=O` (stereo unspecified), the compound was called inactive. For the compound `O=C(O)C(Cl)(Cl)Cl`, the outcome was inactive. With `Cc1ccccc1N`, the compound was called inactive. In the case of `C[C@]12CCC(=O)C[C@@H]1CC[C@@H]1[C@@H]2CC[C@]2(C)[C@@H](O)CC[C@@H]12`, the call was inactive. Take `COc1cc(-c2ccc(N)c(OC)c2)ccc1N`: the compound was called inactive. Still for that read-out and setting: under `C=C(C)C(=O)[O][Sn]([CH2]CCC)([CH2]CCC)[CH2]CCC` stands “inactive”.
